# This is one part of a sample in which hits are shown more often than they occur.
# USP2a block = blocks human ubiquitin-specific protease USP2a | O75604 | USP2 core, Ub-CHOP2 coupled fluorogenic reporter, 485/531 | Potency, µM (highest dose often 38.3 µM), without a hit: at the top dose activity change, negative = inhibition, hits mostly inhibitors | hit rate 0.01% among 330,000;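 also: plate controls were DMSO wells for no effect and full inhibition by NEM control for full effect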
# Target sequence (O75604 whole entry, looked up): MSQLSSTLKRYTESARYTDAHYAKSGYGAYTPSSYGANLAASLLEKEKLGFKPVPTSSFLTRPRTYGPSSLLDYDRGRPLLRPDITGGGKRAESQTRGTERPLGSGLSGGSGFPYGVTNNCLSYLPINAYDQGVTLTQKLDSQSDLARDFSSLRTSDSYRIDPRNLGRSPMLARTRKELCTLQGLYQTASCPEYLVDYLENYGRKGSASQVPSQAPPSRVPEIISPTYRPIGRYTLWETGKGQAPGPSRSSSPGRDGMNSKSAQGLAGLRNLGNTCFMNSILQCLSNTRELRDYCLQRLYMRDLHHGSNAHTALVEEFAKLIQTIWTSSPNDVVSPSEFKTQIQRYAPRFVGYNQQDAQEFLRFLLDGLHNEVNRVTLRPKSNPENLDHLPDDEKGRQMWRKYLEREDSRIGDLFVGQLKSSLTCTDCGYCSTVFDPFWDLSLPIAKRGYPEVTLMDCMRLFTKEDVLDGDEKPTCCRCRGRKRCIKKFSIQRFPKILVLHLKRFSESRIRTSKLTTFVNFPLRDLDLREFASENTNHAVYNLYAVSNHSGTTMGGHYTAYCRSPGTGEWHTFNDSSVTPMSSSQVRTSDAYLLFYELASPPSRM
#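 USP2 core (10nM final) preincubated 30min RT with compound in 20mM Tris-HCl pH 8.0, 2mM CaCl2, 2mM beta-mercaptoethanol, 0.05% CHAPS; 25nM Ub-CHOP2 plus 25nM reporter substrate added, fluorescence (Ex485/Em531) read after 60min.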
# Eya2 phos inh = blocks the phosphatase activity of human Eya2; O00167; recombinant Eya2, OMFP fluorescence dephosphorylation (OMFP is methylfluorescein phosphate); Potency, µM (series often up to 76.9 µM), for inactives: at the top dose activity, negative = inhibition, actives largely listed as inhibitors; hit rate 0.006% among 330,000; AID 488837; also: % is scaled to controls: 0 for no effect and ±100 for the full control effect
#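 Eya2 protein (added as 0.2 uM solution) was preincubated with compound for 10 min at ambient temperature in 50 mM HEPES pH 7.5, 50 mM NaCl, 5 uM MgCl2, 0.05% BSA, 1 mM DTT. OMFP (added at 50 uM) then reacted 10 min; fluorescence read at 485/525 nm.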
# GALK inh = inhibitors of human galactokinase | P51570 | Purified GALK, Kinase-Glo residual ATP luminescence | Potency, µM (doses to about 57.5 µM), without a hit: at the top dose activity change, negative = inhibition, hits mostly inhibitors | hit rate 0.007% among 270,000 | AID 1868; also: % is scaled to controls: 0 for no effect and ±100 for the full control effect
#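 GALK at 5 nM final was combined with compound, 35 uM ATP and 100 uM galactose in HEPES pH8.0 with MgCl2 and DTT. The reaction ran one hour at room temperature before luminescent ATP detection.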
# ClpP mod = qHTS Assay for Activators of ClpP; AID 651965, 2013; Potency, µM (series often up to 57.5 µM), for the others: at the top dose activity change, negative = active; ATP-dependent Clp protease proteolytic subunit (Bacillus subtilis (strain 168)), P80244; purified B. subtilis ClpP, FRET peptide cleavage, 20 min; hit rate 1.9% among 340,000; active = well fitted falling curve with a large enough effect; inconclusive = small, poorly fitted or top-dose-only effect; inactive = no such curve, though single readings can be large or run the other way; also: the source files actives as falling curves though it sought activators and does not explain the sign; nearly all actives have a fitted effect of over 65% in size
#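 ClpP 10 microg/mL final, pH 8 Tris/KCl buffer with BSA, glycerol, Tween-20; compound pinned in; FRET-FV substrate; RT 20 min; Ex320/Em430; ΔFRET vs ADEP 5.8 microM, DMSO, no enzyme.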
# The depositor's hits bear a star; ? = inconclusive; . = no result given; ! = not confirmed by another sample. Unless noted, calls follow the shape of the dose curve; as a rule, active = well fitted inhibition curve with a large enough effect; inconclusive = small, poorly fitted or top-dose-only effect, or effect the other way; inactive = flat fitted curve, though single readings scatter. Potency is read from the fitted curve at half-maximal effect.
SMILES,USP2a block,Eya2 phos inh,GALK inh,ClpP mod
Nc1nc2ccc(Cl)cc2cc1C(=O)NCCc1ccc(O)cc1,.,.,.,-24%
O=C(Nc1ccc(Cl)cc1)Nc1nnc(CSCc2ccccc2)s1,0%,3%,0%,18µM*
CCc1cc2c(=O)c(Oc3ccccc3)c(C)oc2cc1O,1%,14%,2%,7.9µM*
Cc1nnc(OCc2nc3ccccc3n2C)c2ccccc12,1%,11%,0%,?
O=C1Nc2ccccc2/C1=N/c1sc2c(c1C(=O)NCCc1ccccc1)CCCC2,0%,12%,-4%,-1%
Cc1ccc(NC(=O)CN(C)S(=O)(=O)c2ccc3c(c2)n(C)c(=O)c(=O)n3C)c(C)c1,0%,5%,1%,32µM*!
COc1ccc(S(=O)(=O)N2CCC(C(=O)Nc3ccc(F)cc3)CC2)c2cccnc12,-6%,-12%,-2%,.
Cc1cc(-c2nc3ccccc3s2)ccc1NC(=O)c1cc(Cl)ccc1Cl,.,.,.,2%
O=C(COC(=O)c1cccc(S(=O)(=O)N2CCCCCC2)c1)Nc1ccccc1,3%,7%,.,1%
Cc1ccc(Cn2c(-c3ccccc3)nc3ccccc32)cc1,.,.,.,-20%
O=C(NS(=O)(=O)c1ccccc1)c1cccc(Br)c1,1%,2%,-2%,-1%
Cc1ccc(-c2nc(C#N)c(NCc3ccco3)o2)cc1,0%,6%,1%,20µM*
Cc1ccc(-c2nc3cc(NC(=O)C(C)C)ccc3o2)cc1C,-5%,-11%,0%,28µM*
CSC1=NCCN1C(=O)c1c(-c2ccccc2Cl)noc1C,1%,9%,2%,-1%
O=C(Cn1c(-c2cccs2)cc2ccccc21)N1CCN(c2ccccc2F)CC1,.,.,.,14µM*
Cn1c(=O)c2nc(Cl)c(-c3ccccc3)nc2n(C)c1=O,1%,5%,.,25µM*
COc1ccccc1CC(=O)Nc1ccc(Cl)cc1C(=O)O,1%,11%,-3%,.
Cc1cc(C)nc(SCc2ccc(C(=O)NNC(=O)Nc3cccc(Cl)c3)cc2)n1,-1%,-1%,0%,35µM*
CCCN1CCN(CCCNC(=O)Cn2c(-c3cccs3)cc3ccccc32)CC1,.,.,.,35µM*
C/C(CC(=O)Nc1ccc2c(c1)OCCO2)=N\NC(=O)Cc1ccc(Cl)cc1,3%,-4%,-3%,-8%
CC(C)NC(=O)Cn1cnc2c(cnn2-c2ccc(F)cc2)c1=O,0%,0%,5%,.
CCOC(=O)c1c(NC(=O)c2ccc(C)cc2)sc2c1CC(C)(C)OC2,-1%,-5%,-4%,25µM*
CCN(CC)Cc1c(O)ccc2c(=O)c(-c3ccc4c(c3)OCCO4)coc12,3%,-8%,1%,28µM*
COc1ccc(C(=O)NNC(=O)C(=O)N2CCCCC2)cc1OC,0%,1%,-8%,4%
CC(C)(C)Nc1nc(Cl)nc(Nc2ccccc2)n1,1%,-2%,-3%,1%
SMILES,USP2a block,Eya2 phos inh,GALK inh,ClpP mod
COC(=O)c1nn(-c2ccc3c(c2)OCO3)cc1O,0%,11%,6%,32µM*
Nn1c(SCC(=O)N2CCCCC2)nnc1-c1ccncc1,-1%,-27%,0%,28µM*
O=C(Nc1ccc(F)cc1F)Nc1csc2ccccc12,2%,?,-2%,11µM*
CC(C)NCC(O)Cn1c2c(c3ccccc31)CCc1c-2cnn1-c1ccccc1 (stereo not given),2%,1%,0%,8.9µM*
Oc1cc(NCc2cccnc2)ccc1-c1nc2ccccc2o1,2%,-25%,4%,35µM*
CCNc1oc(-c2cccc3ccccc23)nc1C#N,.,.,-2%,-104%
Cc1nn(C)c(C(=O)N/N=C/c2cccc3ccccc23)c1Cl,2%,-2%,1%,14µM*
Cc1ccc(NC(=O)CS(=O)CC(=O)NC(C)CCc2ccco2)cc1Cl (stereo not given),0%,7%,3%,28µM*
Cc1ccc(CCNC(=O)c2ccc3c(c2)c(C)c(C)n3Cc2ccccc2)cc1,.,.,.,22µM*
CCOc1ccc2[nH]c(=O)c(CN(Cc3ccc(C)cc3)C(=O)N3CCCC3)cc2c1,7%,-1%,8%,32µM*
O=C(CN1CCCc2ccccc21)N/N=C/c1ccc(F)cc1F,8%,-6%,2%,.
CCc1cc(=O)oc2cc(OCC(N)=O)c(Cl)cc12,1%,4%,-4%,32µM*
COCC(C)Nc1ncnc2c1cnn2-c1ccc(Cl)cc1 (stereo not given),2%,-23%,0%,28µM*
CCCC[n+]1ccn(-c2nc3ccccc3nc2[N-]S(=O)(=O)c2ccc(Br)cc2)c1,0%,-17%,1%,.
CC1CCN(C(=O)COC(=O)CCCN2C(=O)c3cccc4cccc(c34)C2=O)CC1,4%,-10%,4%,32µM*
COc1ccc(C(=O)N2CCN(C)C(=O)[C@@H]2C)cc1OC1CCN(C(C)=O)CC1,0%,7%,7%,32µM*
CCOC(=O)c1c(NC(=O)CS(=O)(=O)c2cn(CC)c3ccccc23)sc2c1CCCCC2,3%,-3%,.,-12%
CCOC(=O)c1noc2nc(C)n(CC(=O)Nc3cccc(OC)c3)c(=O)c12,.,.,.,-3%
CC(=O)c1ccccc1OCCOCCOCCOc1ccccc1C(C)=O,-1%,1%,-2%,0.89µM*
O=C(CSc1nc(-c2cccs2)cc(C(F)(F)F)n1)NCc1ccccc1,-4%,-21%,0%,35µM*
O=C(CSc1ccc(Cl)cc1)Nc1cccc(-c2nc3ccccc3[nH]2)c1,5%,0%,1%,13µM*
COc1ccc(N2CCN(CCNC(=O)CCCn3c(=O)[nH]c4cc(Cl)ccc4c3=O)CC2)cc1,1%,-5%,-1%,28µM*
CCOC(=O)c1ccc2c(c1)n(CC)c(C)[n+]2CC,-2%,-6%,2%,.
C=CCN1C(=O)/C(=C\c2ccc(Cl)cc2)N=C1SCC(=O)NCCC,3%,25%,0%,-2%
Cc1c(-c2c(C#N)c(N)nc3c2CCCCCC3)cnn1C,0%,2%,-1%,13µM*
Cc1cc(C)n2cc(CSc3nnnn3C)nc2n1,0%,9%,0%,25µM*
COc1ccc(/C=C2\C(=O)ON=C2c2cccc([N+](=O)[O-])c2)cc1,3%,0%,4%,.
Nn1cnc2sc3c(c2c1=O)CCC3,0%,-18%,-4%,-1%
